Paper PMC10668032, “Altered binding affinity of SIX1-Q177R correlates with enhanced WNT5A and WNT pathway effector expression in Wilms tumor”
The full ranking holds about 33,000 sequences; the median of “e-score” is about -0.05, and the highest 2% start at about 0.38. For the sample, the highest values were picked, then their nearest neighbours and some sequences at random.

molecular target: T1, SIX1-Q177R homeodomain (human, UniProt Q15475 108-198, Q177R); test: universal protein binding microarray; Universal all-10-mer PBM (8x60K, AMADID 030236), 300 nM GST-tagged protein, Alexa Fluor 488 anti-GST; buffer, salt, pH and temperature not stated (as in Berger); high values mean tight binding; conditions: protein: ivt; tags: N-terminal GST; dsDNA, one strand shown
T1 sequence: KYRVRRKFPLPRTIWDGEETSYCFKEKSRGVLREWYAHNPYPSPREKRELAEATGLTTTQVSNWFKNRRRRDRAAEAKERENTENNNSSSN
Procedure, shortened: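 After in vitro transcription/translation, GST-tagged homeodomains were quantified against a recombinant GST standard curve by anti-GST western blot. They were then placed in duplicate at 300 nM final concentration on universal 'all 10-mer' protein binding microarrays of 8×60K format.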

CCCCAAGC and ACCCCGGC are within error of each other in binding signal: 0.228 ± 0.0222 E-score for the first, 0.262 ± 0.0281 E-score for the second.

ACTCCGGC and ATACCGGG are within error of each other in binding signal: 0.233 ± 0.0256 E-score for the first, 0.213 ± 0.0219 E-score for the second.

ACCCCGGT and ACCCCGGG are within error of each other in binding signal: 0.298 ± 0.00305 E-score for the first, 0.302 ± 0.0198 E-score for the second.

First: CCACCGGA
Second: ACACCGGT
The binding signal of the first is lower: 0.203 ± 0.037 E-score for the first, 0.481 ± 0.00684 E-score for the second.

First: GCACCGGA
Second: ACACCGGG
The binding signal of the first is lower: 0.162 ± 0.0479 E-score for the first, 0.4843 ± 0.00112 E-score for the second.

ACACCGGA and ACACCGGC are within error of each other in binding signal: 0.476 ± 0.00539 E-score for the first, 0.481 ± 0.00281 E-score for the second.

ACACAGGT and CACCATCC are the same in binding signal: 0.252 ± 0.0297 E-score for the first, 0.252 ± 0.00467 E-score for the second.

Going from GTGCTCTA to CCAACTAC, the binding signal falls from 0.221 ± 0.0342 E-score to 0.151 ± 0.00402 E-score.

Compared with ACCTCTAC, ACCACGTG is higher in binding signal: 0.151 ± 0.00402 E-score for the first, 0.194 ± 0.00218 E-score for the second.

First: ACGGGATC
Second: CGGGGTAA
The binding signal of the first is lower: 0.197 ± 0.0102 E-score for the first, 0.235 ± 0.0071 E-score for the second.

ACACTCAA and ACACTCAG are within error of each other in binding signal: 0.39 ± 0.0152 E-score for the first, 0.387 ± 0.00387 E-score for the second.

ACACTTAA and ACACTTAG are within error of each other in binding signal: 0.316 ± 0.0276 E-score for the first, 0.355 ± 0.0376 E-score for the second.

ACACTCAT and ACACTTAC are within error of each other in binding signal: 0.388 ± 0.0116 E-score for the first, 0.378 ± 0.013 E-score for the second.

Compared with ACACTCAC, ACTCACAC is lower in binding signal: 0.39 ± 0.00873 E-score for the first, 0.3 ± 0.0164 E-score for the second.

First: ACTCTTAT
Second: ACACTCTA
The binding signal of the first is lower: 0.212 ± 0.0414 E-score for the first, 0.367 ± 0.0161 E-score for the second.

First: CACTTACC
Second: AGCCCGGG
The binding signal of the first is higher: 0.224 ± 0.032 E-score for the first, 0.157 ± 0.00865 E-score for the second.

Compared with CGTGAACC, TGTATACA is higher in binding signal: 0.17 ± 0.0126 E-score for the first, 0.283 ± 0.0331 E-score for the second.

Going from ACTACGTG to GGGGATCA, the binding signal rises from 0.21 ± 0.0113 E-score to 0.275 ± 0.0112 E-score.

First: GAGGGATC
Second: CCCCATGA
The binding signal of the first is higher: 0.213 ± 0.0344 E-score for the first, 0.151 ± 0.00929 E-score for the second.

GGCGAGGA and ACCCTAAG are within error of each other in binding signal: 0.174 ± 0.0324 E-score for the first, 0.1853 ± 0.00154 E-score for the second.

Going from CACCCTTA to ATACCCTA, the binding signal rises from 0.263 ± 0.0167 E-score to 0.312 ± 0.0168 E-score.

ACCAGAAT and CCGACCAG are the same in binding signal: 0.161 ± 0.0505 E-score for the first, 0.161 ± 0.0337 E-score for the second.

Going from AAAACACG to CAAACACA, the binding signal falls from 0.321 ± 0.0302 E-score to 0.19 ± 0.0451 E-score.

Going from AAAACACC to AAAACACA, the binding signal falls from 0.437 ± 0.0129 E-score to 0.188 ± 0.0109 E-score.

Going from TAAACACA to AAAACACT, the binding signal rises from 0.214 ± 0.0172 E-score to 0.301 ± 0.0568 E-score.

Going from GAAACACC to CAAACACC, the binding signal falls from 0.4545 ± 0.000905 E-score to 0.4485 ± 0.00209 E-score.

Compared with CAAACACG, ACCCTCCA is lower in binding signal: 0.32 ± 0.0109 E-score for the first, 0.175 ± 0.00491 E-score for the second.

First: AGAAGGGG
Second: CAGAGGGG
The binding signal of the first is higher: 0.223 ± 0.00875 E-score for the first, 0.193 ± 0.0159 E-score for the second.

Going from CACAACTG to CACCTGAA, the binding signal rises from 0.1786 ± 0.00129 E-score to 0.2354 ± 0.0017 E-score.

First: CACTTGTC
Second: TCCTAGGA
The binding signal of the first is lower: 0.161 ± 0.0236 E-score for the first, 0.22 ± 0.0107 E-score for the second.

Compared with CCGGGGAA, CACCCCAA is higher in binding signal: 0.18 ± 0.0043 E-score for the first, 0.336 ± 0.0263 E-score for the second.

Compared with GCGGGGGA, ACACCAAT is higher in binding signal: 0.157 ± 0.00972 E-score for the first, 0.473 ± 0.00609 E-score for the second.

Going from CACCAAAA to ACACCAAC, the binding signal rises from 0.217 ± 0.0236 E-score to 0.4617 ± 0.00175 E-score.

Compared with ACTCCAAG, GCACCAAC is higher in binding signal: 0.2 ± 0.00662 E-score for the first, 0.261 ± 0.0127 E-score for the second.

ATACCAAC and ACACAAAG are within error of each other in binding signal: 0.163 ± 0.00749 E-score for the first, 0.236 ± 0.0826 E-score for the second.

ACACAAAT and ACCCCAAA are within error of each other in binding signal: 0.167 ± 0.0837 E-score for the first, 0.205 ± 0.0372 E-score for the second.

ACACCAAA and ACACCAAG are within error of each other in binding signal: 0.4659 ± 0.00317 E-score for the first, 0.455 ± 0.0109 E-score for the second.

Going from ACCCCAAT to GGAGAATA, the binding signal falls from 0.266 ± 0.0184 E-score to 0.193 ± 0.0325 E-score.

Compared with CCTGAACA, AGTTAAGA is lower in binding signal: 0.254 ± 0.00385 E-score for the first, 0.155 ± 0.00537 E-score for the second.

Compared with CCGGGTTC, AGTTAGGA is lower in binding signal: 0.22 ± 0.0235 E-score for the first, 0.153 ± 0.019 E-score for the second.

First: GACCCGGA
Second: ACACGCAA
The binding signal of the first is lower: 0.184 ± 0.0271 E-score for the first, 0.3952 ± 0.00317 E-score for the second.

ACGCGCAG and CCCCGCAA are within error of each other in binding signal: 0.175 ± 0.0335 E-score for the first, 0.17 ± 0.00535 E-score for the second.

Going from ACACGCAG to ACGCACAC, the binding signal falls from 0.391 ± 0.00589 E-score to 0.307 ± 0.0495 E-score.

First: ACACGCAT
Second: ACACGCAC
The binding signal of the first is lower: 0.383 ± 0.00385 E-score for the first, 0.4052 ± 0.00394 E-score for the second.

Compared with ACTCCCCT, CGGATCAG is lower in binding signal: 0.249 ± 0.0205 E-score for the first, 0.174 ± 0.00822 E-score for the second.

ACCGGAGG and ACTCCTCC are within error of each other in binding signal: 0.183 ± 0.0608 E-score for the first, 0.213 ± 0.0626 E-score for the second.

ATTTGACA and CGCATTAC are within error of each other in binding signal: 0.216 ± 0.00896 E-score for the first, 0.204 ± 0.0114 E-score for the second.
